Experimental data: the supplement of paper PMC3545927
Some of the results follow. The true hit rate is not given.

Biological target: furin, P09958
Experiment: furin cleavage Z-score vs untreated control; higher = more cleavage, active = 3.5 or more, inactive = 1 or less, 8 variable residues between constant flanks
In short: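 Furin cleavage was scored on 8-mer peptides joined to a cDNA oligonucleotide and bound to magnetic beads at the N-terminus. Digestion with purified furin (1:10 enzyme:substrate, 0.01 ml, 50 mM HEPES pH 7.5, CaCl2, NaCl) lasted 7.5, 15 or 30 min. Freed DNA was tagged with adapters by PCR, sequenced and counted; the cleavage Z-score is the lowess-adjusted log count versus furin-free reactions, scaled by median absolute deviation.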

Chain of furin, P09958 (P09958 whole entry): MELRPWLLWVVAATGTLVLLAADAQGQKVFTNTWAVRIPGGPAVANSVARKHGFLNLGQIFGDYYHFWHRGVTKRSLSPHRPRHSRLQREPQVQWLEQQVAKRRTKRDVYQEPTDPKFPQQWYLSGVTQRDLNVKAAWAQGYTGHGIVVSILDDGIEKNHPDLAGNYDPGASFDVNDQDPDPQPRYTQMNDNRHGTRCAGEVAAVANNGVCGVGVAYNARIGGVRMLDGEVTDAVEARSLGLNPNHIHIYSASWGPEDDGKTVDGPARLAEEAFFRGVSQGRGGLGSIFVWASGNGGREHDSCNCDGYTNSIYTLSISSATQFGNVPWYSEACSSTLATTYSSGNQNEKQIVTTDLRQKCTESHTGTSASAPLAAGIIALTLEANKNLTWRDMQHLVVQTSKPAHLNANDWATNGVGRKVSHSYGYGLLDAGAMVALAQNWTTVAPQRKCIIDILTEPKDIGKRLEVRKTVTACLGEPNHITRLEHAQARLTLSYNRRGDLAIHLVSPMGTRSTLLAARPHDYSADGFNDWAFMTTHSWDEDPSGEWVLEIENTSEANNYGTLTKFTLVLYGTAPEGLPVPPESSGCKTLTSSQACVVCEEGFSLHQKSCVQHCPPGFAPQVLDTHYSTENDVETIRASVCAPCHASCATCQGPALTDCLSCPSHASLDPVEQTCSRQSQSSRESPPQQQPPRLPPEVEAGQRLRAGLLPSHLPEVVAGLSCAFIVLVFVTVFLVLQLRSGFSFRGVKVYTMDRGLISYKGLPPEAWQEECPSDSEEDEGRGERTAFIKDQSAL

Sequence | furin cleavage Z-score (7.5 min) | furin cleavage Z-score (15 min) | furin cleavage Z-score (30 min)
CAEVVTSTWRAGNASASA [HC2253] | 0.989 (inactive) | 0.48 (inactive) | 1.66
CATTPASGSWAGNASASA [HC41] | -0.916 (inactive) | -1.61 (inactive) | -1.23 (inactive)
CADDMEECSQAGNASASA [HC1811] | 0.222 (inactive) | -0.945 (inactive) | -0.707 (inactive)
CARRRRKKARAGNASASA [FS-2790] | 1.33 | 1.06 | 0.0674 (inactive)
CARRRRQAERAGNASASA [FS-2793] | 10.1 (active) | 11.9 (active) | 8.27 (active)
CARRRRDATRAGNASASA [FS-1970] | 13.2 (active) | 14.6 (active) | 10 (active)
CANAVAYYRGAGNASASA [HC867] | -0.298 (inactive) | 0.148 (inactive) | 1.73
CARVRRNAKKAGNASASA [FS-1978] | 6.72 (active) | 5.97 (active) | 7.62 (active)
CAKRERNKRSAGNASASA [FS-1637] | 12.5 (active) | 14.4 (active) | 10.7 (active)
CAGPVRLKKKAGNASASA [FS-1527] | -0.8 (inactive) | -1.68 (inactive) | -0.907 (inactive)
CARVRKSKGKAGNASASA [FS-1802] | 0.157 (inactive) | -1.05 (inactive) | 0.116 (inactive)
CARVRRNKRSAGNASASA [FS-1275] | 11.3 (active) | 10.9 (active) | 9.58 (active)
CARRRKSLKTAGNASASA [FS-2783] | 0.0718 (inactive) | 1.16 | 2.47
CARVRKSLKKAGNASASA [FS-2534] | 0.916 (inactive) | 3.69 (active) | 5.83 (active)
CADSVIDCNTAGNASASA [HC885] | 0.968 (inactive) | 0.824 (inactive) | 1.02
CAASGVLTTSAGNASASA [HC1511] | -1.03 (inactive) | -0.000581 (inactive) | -0.909 (inactive)
CAMEECSQHYAGNASASA [HC1769] | 0.65 (inactive) | 1.28 | 2.12
CAGVPPLRAWAGNASASA [HC1617] | 0.794 (inactive) | 0.986 (inactive) | 0.446 (inactive)
CARKPRDYTIAGNASASA [FS-2695] | 0.48 (inactive) | 0.851 (inactive) | 3.93 (active)
CAQPEYDLELAGNASASA [HC1548] | 1.74 | 0.744 (inactive) | 0.874 (inactive)
CARKSRDMEIAGNASASA [FS-2980] | 0.641 (inactive) | -0.334 (inactive) | 1.3
CARKPRDLELAGNASASA [FS-2038] | 8.14 (active) | 11 (active) | 10.9 (active)
CAVTPIDTTIAGNASASA [HC1436] | -0.162 (inactive) | -2.25 (inactive) | -0.263 (inactive)

Sequence | furin cleavage Z-score (7.5 min) | furin cleavage Z-score (15 min) | furin cleavage Z-score (30 min)
CARKPRPLDPAGNASASA [FS-2563] | 1.12 | 0.612 (inactive) | 0.941 (inactive)
CAAAVTSPLTAGNASASA [HC1058] | 0.302 (inactive) | -1.38 (inactive) | -0.302 (inactive)
CARNSTGLYHAGNASASA [HC258] | 0.587 (inactive) | -0.804 (inactive) | -0.846 (inactive)
CATTALVMAQAGNASASA [HC325] | 0.431 (inactive) | -0.525 (inactive) | -0.108 (inactive)
CAMETCSQHLAGNASASA [HC1718] | -0.505 (inactive) | 1.16 | 2.25
CARLKREIEKAGNASASA [FS-2431] | 9.68 (active) | 9.27 (active) | 9.19 (active)
CARLKRSRLKAGNASASA [FS-1741] | 3.6 (active) | 6.18 (active) | 7.33 (active)
CARLRRPIGKAGNASASA [FS-3160] | -0.962 (inactive) | -0.579 (inactive) | -1.27 (inactive)
CARLRKDQLKAGNASASA [FS-2432] | -0.25 (inactive) | 0.106 (inactive) | 1.29
CARLGRSIDDAGNASASA [FS-2275] | 5.11 (active) | 6.98 (active) | 5.82 (active)
CARLKRNQEKAGNASASA [FS-2707] | -0.221 (inactive) | 0.44 (inactive) | 1.38
CARLGRIVDRAGNASASA [FS-1737] | -0.217 (inactive) | -0.37 (inactive) | 0.14 (inactive)
CARLKRYHSQAGNASASA [FS-2156] | 1.21 | -0.314 (inactive) | 1.6
CARLKRNIGYAGNASASA [FS-1962] | 4.52 (active) | 7.71 (active) | 8.24 (active)
CAIVPCHRPSAGNASASA [HC2304] | 0.422 (inactive) | 0.63 (inactive) | 0.055 (inactive)
CAGKSTKVPAAGNASASA [HC778] | 1.37 | 0.655 (inactive) | -0.125 (inactive)
CAEMTTPCSGAGNASASA [HC1966] | -0.105 (inactive) | -0.176 (inactive) | -0.555 (inactive)
CASSEANAEDAGNASASA [HC1365] | -1.29 (inactive) | -2.48 (inactive) | -1.24 (inactive)
CAVAGALVAFAGNASASA [HC1090] | 1.08 | -1.61 (inactive) | -0.599 (inactive)
CARLKRSPDKAGNASASA [FS-2277] | 9.81 (active) | 12.1 (active) | 8.68 (active)
CARLKRFSMVAGNASASA [FS-2705] | 1.5 | 0.596 (inactive) | 2.46
CARLTRSNSKAGNASASA [FS-1750] | -0.152 (inactive) | 1.68 | -1.49 (inactive)
